From PubChem BioAssay (NCI)
Compounds without any hit were thinned out: in the full panel of roughly 83,000, 20% have a hit.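 Each cell line was grown in a 96-well plate and treated with one concentration of compound for 48 hours. Values below 10 were considered active.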

Columns and labels:
Experiment in all cases: NCI-60 one-dose screen, 48 h (100 = growth as untreated, 0 = no growth, -100 = all killed)
SR leukemia = conditions: 10 µM
RPMI-8226 leukemia = conditions: 10 µM
OVCAR-8 ovarian = conditions: 10 µM
OVCAR-5 ovarian = conditions: 10 µM
OVCAR-4 ovarian = conditions: 10 µM
SK-OV-3 ovarian = conditions: 10 µM
IGROV1 ovarian = conditions: 10 µM
OVCAR-3 ovarian = conditions: 10 µM
HS 578T breast = conditions: 10 µM
T-47D breast = conditions: 10 µM
BT-549 breast = conditions: 10 µM
MDA-MB-435 melanoma = conditions: 10 µM
SW-620 colon = conditions: 10 µM
MCF7 breast = conditions: 10 µM unless noted
HCT-116 colon = conditions: 10 µM
HCC-2998 colon = conditions: 10 µM
NCI/ADR-RES ovarian = conditions: 10 µM
KM12 colon = conditions: 10 µM

Measured: growth

CCOC(=O)CNN
inactive: SR leukemia 106% | RPMI-8226 leukemia 110% | OVCAR-8 ovarian 96.1% | OVCAR-5 ovarian 112% | OVCAR-4 ovarian 106% | SK-OV-3 ovarian 108% | IGROV1 ovarian 112% | OVCAR-3 ovarian 108% | HS 578T breast 105% | T-47D breast 104% | BT-549 breast 108% | MDA-MB-435 melanoma 108% | SW-620 colon 99.2% | MCF7 breast 97.9% | HCT-116 colon 107% | HCC-2998 colon 106%

Cc1ncc(C#N)c(N)n1
inactive: SR leukemia 92.4% | RPMI-8226 leukemia 103% | OVCAR-8 ovarian 102% | OVCAR-5 ovarian 99.5% | OVCAR-4 ovarian 92.5% | SK-OV-3 ovarian 117% | IGROV1 ovarian 106% | OVCAR-3 ovarian 110% | HS 578T breast 92.3% | NCI/ADR-RES ovarian 100% | BT-549 breast 94.4% | MDA-MB-435 melanoma 90.2% | SW-620 colon 99.9% | MCF7 breast 99.7% | HCT-116 colon 96.7% | HCC-2998 colon 102% | KM12 colon 104%

NC(=S)N/N=C/c1ccc(N)cc1
inactive: SR leukemia 98.6% | RPMI-8226 leukemia 98.8% | OVCAR-8 ovarian 102% | OVCAR-5 ovarian 108% | OVCAR-4 ovarian 108% | SK-OV-3 ovarian 100% | IGROV1 ovarian 103% | OVCAR-3 ovarian 103% | NCI/ADR-RES ovarian 102% | T-47D breast 93.9% | BT-549 breast 96.3% | MDA-MB-435 melanoma 105% | SW-620 colon 104% | MCF7 breast 94.8% | HCT-116 colon 94.1% | HCC-2998 colon 104% | KM12 colon 103%

COc1cc(/C=C(\C#N)C(=O)c2ccccc2)ccc1OCc1ccccc1
inactive: SR leukemia 109% | RPMI-8226 leukemia 107% | OVCAR-8 ovarian 108% | OVCAR-5 ovarian 103% | OVCAR-4 ovarian 106% | SK-OV-3 ovarian 107% | IGROV1 ovarian 91.1% | OVCAR-3 ovarian 101% | HS 578T breast 97.5% | T-47D breast 105% | BT-549 breast 94.9% | MDA-MB-435 melanoma 101% | SW-620 colon 99.4% | MCF7 breast 96.6% | HCT-116 colon 104% | HCC-2998 colon 89.8% | KM12 colon 99.1%

Nc1ccc(N=Nc2ccc(O)cc2)c(N)n1
inactive: SR leukemia 80% | RPMI-8226 leukemia 38.1% | OVCAR-8 ovarian 75% | OVCAR-5 ovarian 104% | OVCAR-4 ovarian 59.2% | SK-OV-3 ovarian 97.3% | IGROV1 ovarian 89.4% | OVCAR-3 ovarian 73.4% | NCI/ADR-RES ovarian 64.5% | T-47D breast 82.8% | BT-549 breast 57.2% | MDA-MB-435 melanoma 69.3% | SW-620 colon 104% | MCF7 breast 93.4% | HCT-116 colon 86.3% | HCC-2998 colon 81.5% | KM12 colon 43.2%
